Screening results as filed in PubChem.
Shown are actives, neighbours in structure and some others; about 10% of the full set was active somewhere.
Luc counter: Counterscreen for Luciferase (Kinase-Glo TM) Inhibition | Luciferin 4-monooxygenase (Photuris pensylvanica), Q27757 | 0.28% of 200,000 active | Kinase-Glo luciferase, ATP luminescence, 8 min | AID 1379, 2008 | Potency, µM (series often up to 38.3 µM), without a hit: at the top dose activity change, negative = inhibition, most hits filed as inhibitors; active = well fitted inhibition curve with a large enough effect; inconclusive = small, poorly fitted or top-dose-only effect; also: potency is read from the fitted curve at half-maximal effect; nearly all actives have a fitted effect of over 60% in size
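Compounds were added to a substrate mix at pH 7.2 (50 mM imidazole, 10 uM ATP, within the enzyme's linear range), followed by Kinase-Glo detection reagent; luminescence was measured after 8 minutes at ambient temperature.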
Lamin A splicing: qHTS Assay for Modulators of Lamin A Splicing; HeLa LMNA splicing GFP/RFP minigene ratio, 48 h; Potency, µM (titrated, usually from 46.1 µM), for the others: top-dose ratio change, negative = inhibition, usual class: inhibitors; 0.01% of 200,000 active; active = well fitted inhibition curve with a large enough effect in the signal ratio, with a control signal flat, not every such curve was filed as active; inconclusive = small, poorly fitted or top-dose-only effect, or effect the other way, or a change in a side signal; the % refers to the signal ratio; also: potency is read from the fitted curve at half-maximal effect
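S3 HeLa stable clones carrying a lamin A-EGFP splicing minigene plus DsRed2 were seeded at 600 cells/well in Opti-MEM with 2% FBS, pin-dosed and incubated 48 h at 37°C. Acumen cytometry (488 nm) gave the GFP/RFP total-intensity ratio.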
HPGD block: qHTS Assay for Inhibitors of HPGD (15-Hydroxyprostaglandin Dehydrogenase). purified HPGD, NADH fluorescence kinetic, PGE2 substrate. Potency, µM, for the others: top-dose activity change, negative = inhibition, most hits filed as inhibitors. 4.3% of 150,000 active; also: potency is read from the fitted curve at half-maximal effect
Target sequence (P15428 whole entry, looked up): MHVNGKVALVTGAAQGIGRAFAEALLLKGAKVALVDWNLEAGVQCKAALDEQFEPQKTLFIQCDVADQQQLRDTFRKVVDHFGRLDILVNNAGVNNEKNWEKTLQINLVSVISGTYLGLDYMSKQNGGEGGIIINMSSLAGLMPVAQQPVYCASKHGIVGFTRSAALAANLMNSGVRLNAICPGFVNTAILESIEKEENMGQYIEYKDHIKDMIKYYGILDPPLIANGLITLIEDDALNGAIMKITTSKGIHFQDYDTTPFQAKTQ
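NADH formation kinetics: reaction with 30 uM PGE2 and 1 mM NAD+ (final), 20 nM enzyme, Tris-HCl pH 8 with Tween 20, after 15 min compound preincubation at room temperature. Fluorescence change, last versus first of five reads.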
IMPase inh: qHTS Assay for Identifying the Cell-Membrane Permeable IMPase Inhibitors; Inositol monophosphatase 1 (Rattus norvegicus), P97697; CHO-M1 cells, IP1 accumulation, HTRF TR-FRET ratio; inhibition (IP1 accumulation), % at 46.1 µM; 120,000 tested, under 10 active; AID 901, 2007; active = well fitted curve in the direction sought with a large enough effect in the signal ratio, not every such curve was filed as active; inconclusive = small, poorly fitted or top-dose-only effect, or a change in a side signal; inactive = no such curve, though single readings can be large or run the other way; the % refers to the signal ratio;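 also: cells stimulated with carbachol in lithium chloride buffer; plate controls were DMSO basal wells for no effect and reference inhibitor wells for full effect; higher means more IMPase inhibition seen as more IP1 and lower FRET ratio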
Target sequence (P97697 whole entry, looked up): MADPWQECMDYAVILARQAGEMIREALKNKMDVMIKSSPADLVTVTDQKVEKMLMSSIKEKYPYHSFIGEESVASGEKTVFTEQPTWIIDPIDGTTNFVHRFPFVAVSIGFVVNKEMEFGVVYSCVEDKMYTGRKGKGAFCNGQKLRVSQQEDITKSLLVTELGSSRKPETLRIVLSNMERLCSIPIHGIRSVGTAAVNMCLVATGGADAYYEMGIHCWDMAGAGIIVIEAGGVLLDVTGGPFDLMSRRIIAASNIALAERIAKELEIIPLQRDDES
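Elevated IP1 in lysates lowers TR-FRET signal (665/620 ratio and 620 channel reported). Cells were CHO-M1, given carbachol (50 uM as added) plus 50mM LiCl, pH 7.4, 30 min, 37C; compounds titrated up to 46 uM; AC50 by Hill equation.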
ALDH1A1 inh: qHTS Assay for Inhibitors of Aldehyde Dehydrogenase 1 (ALDH1A1) | Potency, µM (series often up to 75.3 µM), for the others: at the top dose activity, negative = inhibition, usual class: inhibitors | Purified ALDH1A1, NADH fluorescence, propionaldehyde substrate | 7.3% of 220,000 active | Aldehyde dehydrogenase 1A1 (Homo sapiens), P00352;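 also: potency is read from the fitted curve at half-maximal effect; plate controls were no enzyme wells and a reference inhibitor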
PNC inhibitor: High Content Assay for Compounds that inhibit the Assembly of the Perinucleolar Compartment | 3.1% of 140,000 active | AID 2417, 2010 | activity change (PNC), negative = inhibition, % at 10 µM | PC3M PTB-GFP, PNC prevalence imaging, 16 h; stronger effect = lower value;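 active = readout at or below -70, meaning at least 70% loss of cells showing the perinucleolar compartment, a nuclear body marking cancer cells; inconclusive = readout between -30 and a set limit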;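 also: plate controls were DMSO wells for no effect and camptothecin positive control wells for full effect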
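Compounds are pinned in duplicate onto adhered PC3M cells stably expressing GFP-tagged PTB and incubated 16 h at 37 C. Cells are then fixed, nuclei stained with Hoechst, and PNC-positive cells counted.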
Numbers without * were called inactive; u = inconclusive; x = no result shown; [ ] = another dose, or the depositor's remark. Unless noted, calls follow the shape of the dose curve; as a rule, active = well fitted inhibition curve with a large enough effect (not every such curve was filed as active); inconclusive = small, poorly fitted or top-dose-only effect, or another doubt; inactive = no such curve, though single readings can be large or run the other way. Unless noted, % is scaled to controls: 0 for no effect and ±100 for the full control effect.

SMILES	Luc counter	Lamin A splicing	HPGD block	IMPase inh	ALDH1A1 inh	PNC inhibitor
COc1cccc(-c2noc(CCC(=O)NCC3CCCO3)n2)c1 (stereo not given)	3%	x	x	x	5%	x
O=C(NC1=C(NC2CCS(=O)(=O)C2)C(=O)c2ccccc2C1=O)c1ccccc1 (stereo not given)	-6%	x	x	x	20µM*	x
CC(=O)Nc1nnc(SCC(=O)NCC2CCCO2)s1 (stereo not given)	-4%	7%	-17%	-4	u	-100*
CC(=O)c1cccc(NC(=O)COC(=O)c2cccs2)c1	-6%	u	x	x	14µM*	x
CC(C)(C)C1CCC(=NNc2ccc(S(N)(=O)=O)cc2[N+](=O)[O-])CC1 (stereo not given)	-2%	-7%	-18%	x	-14%	-19
O=[N+]([O-])c1ccc(N2CCCC2)nc1N1CCCC1	x	x	x	x	1.4µM*	x
O=C(Nc1ccccc1)c1cnc(N2CCCCC2)c2ccccc12	x	-8%[46 µM]	x	x	x	x
O=C(NCC(c1ccc2c(c1)OCO2)N1CCN(c2ccccc2)CC1)C(=O)Nc1cccc(F)c1 (stereo not given)	x	5%[46 µM]	x	x	x	x
Cc1cc(C#N)c(C)n1-c1cc(S(=O)(=O)N2CCOCC2)ccc1N1CCCC1	2%	19%	7.9µM*	24	4.5µM*	-27
C=CCn1c(COc2ccc(Cl)cc2)nnc1SCC(=O)N/N=C/c1ccccc1	-2%	13%	0%	5	-2%	-18
CCOc1ccc(S(=O)(=O)N(CC)CC)cc1NS(=O)(=O)c1ccc(F)c(F)c1F	0%	-16%	-1%	x	u	-6
ClC/C=C/CCl	x	x	-8%	x	-5%	x
CC1(C)CC(=O)C2=C(C1)N(c1ccc(F)cc1)C(N)=C(C#N)C2c1cccs1 (stereo not given)	-2%	8%	-5%	-19	-3%	56
COc1cc2c(cc1OC)C(c1ccc(-c3cc(Cl)ccc3Cl)o1)=NCC2	2%	u	16µM*	12	u	u
Cc1ccc(S(=O)(=O)NCC(c2ccco2)N2CCN(c3ccccc3F)CC2)cc1 (stereo not given)	x	-4%[46 µM]	x	x	x	x
Brc1cccc(-c2nnc3n2CCCCC3)c1	-9%	1%	6.3µM*	9	-12%	-26
Cc1ccccc1S(=O)(=O)c1cc(C#N)c(=O)[nH]c1N	4%	-6%[46 µM]	x	x	-7%	x
CC(=O)N1CCN(C2=NC(=O)/C(=C\c3cccs3)S2)CC1	1%	u	x	x	-7%	x
CC(C)c1nn2c(=O)cc(COC(=O)c3cccc(NC(=O)COc4ccc(F)cc4)c3)nc2s1	x	1%[46 µM]	x	x	x	x
Cc1cc(C)c2[nH]c(=O)c(CN(Cc3nnnn3C3CCCC3)C3CCCCC3)cc2c1	-2%	10%	-8%	9	18µM*	6
COC(=O)c1c(NC(=O)c2ccccc2N(C)S(=O)(=O)c2ccccc2)sc2c1CCCC2	5%	u	u	7	u	-108*
CS(=O)(=O)Nc1ccc(N2CCCCC2)c(Cl)c1	-1%	-16%	7.1µM*	-4	-7%	17
CCOC(=O)c1sc(=S)n(-c2ccc(Cl)cc2)c1C	-3%	3%	-9%	-13[0.369 µM]	u	u
Cc1ccc(S(=O)(=O)c2c(Nc3ccccc3)sc(C(=O)c3ccc4c(c3)OCO4)c2N)cc1	x	-7%[46 µM]	x	x	x	x
COc1cccc(-n2c(CN3CCN(Cc4ccccc4)CC3)nc3ccc([N+](=O)[O-])cc3c2=O)c1	4%	-15%	-2%	x	24µM*	u
SMILES	Luc counter	Lamin A splicing	HPGD block	IMPase inh	ALDH1A1 inh	PNC inhibitor
CCn1ncc(C(=O)Nc2cc(C)on2)c1C	1%	4%	1%	0	19%	49
COC(=O)c1c(N2C(=O)CCC2=O)sc2c1CCCC2	-2%	-18%	-5%	3	u	30
COc1ccc(-n2c(=O)c(CCc3ccccc3)nc3cnc(N4CCN(C)CC4)nc32)cc1	x	3%	x	x	-11%	x
CC(=O)c1cccc(NC(=S)NC(=O)c2ccccc2C)c1	2%	23%[46 µM]	x	x	u	x
Cc1ccc(C(=O)Nc2ccccc2C(=O)O)cc1S(=O)(=O)N1CCCCCC1	x	x	x	0	x	x
COc1ccc(Cl)cc1NC(=S)NNC(=O)c1cccs1	-12%	-5%[46 µM]	x	x	10µM*	x
c1ccc(COn2c(-c3ccccc3)nc3c2CCc2nonc2-3)cc1	x	u	x	10	8.9µM*	-21
CC(C)Cn1cnc2c(c1=O)c1nc3ccccc3nc1n2Cc1ccc2c(c1)OCO2	-2%	5%	-18%	4	0.79µM*	u
Cc1ccccc1-n1c(=O)cc(NCc2ccc3c(c2)OCO3)[nH]c1=O	0%	u	-23%	5	14µM*	45
Cc1ccc2c(c1)C(=O)[C@@]1(O)CCN(c3ccccc3)C1=N2	0%	x	-4%	2	1%	x
CCOc1ccc(Nc2nc3cc(S(=O)(=O)N(CC)CC)ccc3o2)cc1	2%	u	3.5µM*	14	3.2µM*	-23
NC(Cc1ccccc1)(C(=O)O)C(=O)O	-1%[7.66 µM]	x	-3%	x	12%[13.5 µM]	x
O=C(CCc1nc2ccccc2[nH]1)N1CCc2ccccc2C1	-2%	-4%	-18%	x	-3%	-91*
CCOC(=O)CNC(=O)CSc1nnc(SCC(=O)NCC(=O)OCC)s1	-5%	4%	u	12	0.25µM*	11
CCn1c(SCC(=O)N2CCOCC2)nc2c(c1=O)SC(C)C2 (stereo not given)	0%	0%	-11%	-13	2%	-100*
CCCCC[C@H](CC(=O)NO)C(=O)N[C@@H](C(=O)N1CCC[C@H]1CO)C(C)C	x	x	x	8	x	x
CC(=O)Nc1ccc(S(=O)(=O)N[C@H](C(=O)O)C(C)C)cc1	3%	6%	2%	1	10µM*	-13
Cn1c(=O)c2c(ncn2CCSS(=O)(=O)O)n(C)c1=O	0%[7.66 µM]	x	-8%	x	1%[13.5 µM]	x
COc1ccc(N(C(=O)c2ccco2)S(=O)(=O)c2ccc(F)cc2)cc1	6%	-5%	28µM*	10	-1%	39
Nc1c2ccccc2nc2c(O)cccc12	2%[17.1 µM]	-3%	-6%	-2[20.6 µM]	0%[20.9 µM]	x
